Assay results published in the antibiotic and cytotoxicity screens of Wong et al. (2023).
In all, about 39,000 compounds went through this assay and about 1,500 (3.8%) were called active. The full list was thinned out, with actives kept by preference.

test system: HSkMC (human skeletal muscle cells); experiment: cytotoxicity call (relative viability < 0.9); details: 10 µM

| SMILES | cytotoxicity call |
| --- | --- |
| C[C@H]1CN([C@@H](C)CO)C(=O)c2cc(NS(=O)(=O)c3ccc(F)cc3)ccc2O[C@@H]1CN(C)Cc1ccc(-c2ccccc2)cc1 | inactive |
| C[C@@H]1CN([C@H](C)CO)C(=O)c2cccc(NC(=O)Nc3ccc(F)cc3)c2O[C@@H]1CN(C)C(=O)Nc1ccc(C(F)(F)F)cc1 | inactive |
| C[C@@H]1CN([C@H](C)CO)C(=O)c2cc(NS(=O)(=O)c3cccs3)ccc2O[C@@H](C)CCCCO[C@@H]1CN(C)S(C)(=O)=O | inactive |
| C[C@@H]1CN([C@@H](C)CO)C(=O)Cc2cc(NC(=O)Nc3ccccc3)ccc2O[C@H]1CN(C)Cc1ccc(Cl)c(Cl)c1 | inactive |
| C[C@H]1CN([C@@H](C)CO)C(=O)c2c(c3ccccc3n2C)-c2ccccc2CO[C@@H]1CN(C)Cc1ccccc1 | inactive |
| C[C@@H]1CN([C@@H](C)CO)C(=O)c2cc(NC(=O)c3ccncc3)ccc2O[C@H]1CN(C)Cc1ccc(-c2ccccc2)cc1 | inactive |
| COc1ccc(S(=O)(=O)Nc2cccc3c2O[C@@H](CN(C)S(=O)(=O)c2cccs2)[C@@H](C)CN([C@@H](C)CO)C3=O)cc1 | inactive |
| C[C@H](CO)N1C[C@H](C)[C@H](CN(C)Cc2ccccc2C(F)(F)F)OCc2ccccc2-c2ccccc2C1=O | active |
| Nc1ncnc2c1ncn2C1OC(COP(=O)(O)OP(=O)([O-])OP(=O)([O-])O)C(O)C1O.[Na+].[Na+] (centres undefined) | inactive |
| C[C@@H]1CN([C@H](C)CO)C(=O)c2cc(NC(=O)Nc3ccccc3)ccc2O[C@H]1CN(C)Cc1ccc(Oc2ccccc2)cc1 | inactive |
| Cc1ccc(S(=O)(=O)Nc2ccc3c(c2)CC(=O)N([C@@H](C)CO)C[C@H](C)[C@@H](CN(C)Cc2ccc(Cl)c(Cl)c2)O3)cc1 | active |
| C[C@@H]1CN([C@H](C)CO)C(=O)c2cc(NC(=O)Nc3ccccc3)ccc2O[C@H]1CN(C)Cc1ccc(C(F)(F)F)cc1 | inactive |
| CC(C)NC(=O)Nc1ccc2c(c1)C(=O)N([C@H](C)CO)C[C@@H](C)[C@H](CN(C)Cc1ccccc1)OCCCC[C@H](C)O2 | inactive |
| CC(C)NC(=O)Nc1cccc2c1O[C@@H](CN(C)C(=O)Nc1ccc3c(c1)OCO3)[C@H](C)CN([C@H](C)CO)C2=O | inactive |
| C[C@H]1CN([C@@H](C)CO)C(=O)c2cccc(NC(=O)NC3CCCCC3)c2O[C@@H]1CN(C)C(=O)Nc1ccc(C(F)(F)F)cc1 | inactive |
| CN1C(=O)c2cc(NC(=O)c3cccs3)ccc2OC[C@H]2O[C@@H](CC(=O)NCC(F)(F)F)CC[C@H]21 | inactive |
| C[C@@H]1CN([C@H](C)CO)C(=O)c2cccc(NC(=O)Nc3ccc(F)cc3)c2O[C@H]1CN(C)C(=O)Nc1ccc(C(F)(F)F)cc1 | inactive |
| COc1ccc(CN(C)C[C@H]2Oc3c(NC(=O)C4CCOCC4)cccc3C(=O)N([C@H](C)CO)C[C@@H]2C)cc1 | inactive |
| C[C@@H]1CN([C@@H](C)CO)C(=O)c2cccc(NC(=O)Nc3ccc(C(F)(F)F)cc3)c2O[C@H]1CN(C)Cc1ccc2c(c1)OCO2 | active |
| Cn1cc(CN2CCC(C(=O)N[C@@H](c3ccc(F)cc3)c3ccc4ccccc4n3)CC2)c2ccccc21 | active |
| Cc1ccc(-c2cnc(-c3ccc(Br)cc3)o2)cc1 | inactive |

| SMILES | cytotoxicity call |
| --- | --- |
| CC(C)CC#Cc1ccc2c(c1)O[C@@H](CN(C)S(=O)(=O)c1ccc(F)cc1)[C@@H](C)CN([C@@H](C)CO)S2(=O)=O | inactive |
| CC(C)C[C@H](NC(=O)[C@@H](Cc1c[nH]c2ccccc12)NC(=O)[C@H](Cc1ccc(O)cc1)NC(=O)[C@H](CO)NC(=O)[C@H](Cc1c[nH]c2ccccc12)NC(=O)[C@H](Cc1cnc[nH]1)NC(=O)[C@@H]1CCC(=O)N1)C(=O)N[C@@H](CCCNC(=N)N)C(=O)N1CCC[C@H]1C(=O)NCC(N)=O | inactive |
| C[C@H](CO)N1C[C@H](C)[C@H](CN(C)Cc2ccccc2)OCCCC[C@H](C)Oc2ccc(NC(=O)Nc3cccc4ccccc34)cc2C1=O | inactive |
| Cc1noc(C)c1NC(=O)N(C)C[C@H]1OCCCC[C@@H](C)Oc2ccc(NS(=O)(=O)c3ccc(F)cc3)cc2C(=O)N([C@@H](C)CO)C[C@@H]1C | inactive |
| Cc1ccc(S(=O)(=O)N(C)C[C@@H]2Oc3ncc(C#CC4(O)CCCC4)cc3C(=O)N([C@@H](C)CO)C[C@@H]2C)cc1 | inactive |
| Cc1ccc2sc(N(CCCN(C)C)C(=O)c3ccc(S(=O)(=O)N(C)Cc4ccccc4)cc3)nc2c1C | active |
| CCCCc1oc2ccccc2c1C(=O)c1cc(I)c(OCCN(CC)CC)c(I)c1 | active |
| C[C@H](CO)N1C[C@H](C)[C@@H](CN(C)C(=O)C2CCCCC2)OCCCC[C@H](C)Oc2ccc(NC(=O)Cc3ccccc3)cc2C1=O | inactive |
| Cc1ccc(S(=O)(=O)N(C)C[C@@H]2Oc3cc(C#Cc4ccncc4)ccc3S(=O)(=O)N([C@@H](C)CO)C[C@@H]2C)cc1 | inactive |
| C[C@@H]1CN([C@@H](C)CO)C(=O)Cc2cc(NC(=O)NC3CCCCC3)ccc2O[C@H]1CN(C)Cc1ccc(C(=O)Nc2ccccc2N)cc1 | inactive |
| Cc1ccc2nc([C@H](N)C(C)C)[nH]c2c1 | inactive |
| C[C@@H]1CN([C@H](C)CO)C(=O)c2cc(NC(=O)Nc3ccc(C(F)(F)F)cc3)ccc2O[C@H]1CN(C)Cc1ccc(C(F)(F)F)cc1 | active |
| C[C@@H]1CN([C@@H](C)CO)C(=O)c2cccc(NC(=O)c3nc4ccccc4s3)c2O[C@H]1CN(C)Cc1ccc(C(F)(F)F)cc1 | inactive |
| C[C@@H]1CN([C@H](C)CO)C(=O)Cc2cc(NS(=O)(=O)c3ccc(Cl)cc3)ccc2O[C@@H]1CN(C)Cc1ccc(Cl)c(Cl)c1 | active |
| C[C@@H]1CCCCO[C@@H](CN(C)C(=O)CCCN(C)C)[C@@H](C)CN([C@H](C)CO)C(=O)c2cc(NC(=O)Nc3ccc(C(F)(F)F)cc3)ccc2O1 | inactive |
| Cc1cc(C(=O)c2cc3cc(Cl)ccc3o2)ccc1Cl | inactive |
| COc1cccc(S(=O)(=O)N(C)C[C@@H]2Oc3ncc(C#CCN(C)C)cc3C(=O)N([C@@H](C)CO)C[C@@H]2C)c1 | inactive |
| CCOc1cc2ncc(C#N)c(Nc3ccc(OCc4ccccn4)c(Cl)c3)c2cc1NC(=O)/C=C/CN(C)C | active |
| CCN(CC)CCNC(=O)COc1ccc(OC)cc1.Cl | inactive |
| C=CCC[C@@H](Cc1ccc(F)cc1)C(=O)O[C@H](CNC(=O)[C@@H](CC=C)CC(=O)N(CCO)Cc1ccccc1)c1ccccc1 | active |
| C[C@H](CO)N1C[C@H](C)[C@@H](CN(C)Cc2ccc(Cl)c(Cl)c2)Oc2ccc(NS(=O)(=O)c3ccc(F)cc3)cc2CC1=O | inactive |

| SMILES | cytotoxicity call |
| --- | --- |
| COc1cc(Nc2ncc(F)c(Nc3ccc4c(n3)N(COP(=O)(O)O)C(=O)C(C)(C)O4)n2)cc(OC)c1OC | active |
| CN1CCN(C(=O)C[C@@H]2C=C[C@@H](NS(=O)(=O)c3cccc(F)c3)[C@@H](CO)O2)CC1 | inactive |
| COCC(=O)N(C)C[C@H]1Oc2cc(C#Cc3cccnc3)ccc2S(=O)(=O)N([C@H](C)CO)C[C@@H]1C | inactive |
| COc1ccc(cc1)S(=O)(=O)N1CC[C@]2(CC1)CN([C@H](CO)c1c2c2ccc(cc2n1C)OC)C(=O)CN(C)C | active |
| C[C@H](CO)N1C[C@H](C)[C@H](CN(C)Cc2ccc(Cl)c(Cl)c2)OCCCC[C@H](C)Oc2ccc(NC(=O)c3ccccc3)cc2C1=O | inactive |
| C[C@H]1CN([C@@H](C)CO)C(=O)c2cc(NC(=O)Nc3ccc(C(F)(F)F)cc3)ccc2O[C@@H]1CN(C)Cc1ccccc1 | inactive |
| CC(C)NC(=O)Nc1ccc2c(c1)C(=O)N([C@@H](C)CO)C[C@@H](C)[C@H](CN(C)Cc1ccc(Cl)c(Cl)c1)OCCCC[C@@H](C)O2 | inactive |
| CC(C)NC(=O)Nc1ccc2c(c1)CC(=O)N([C@@H](C)CO)C[C@H](C)[C@H](CN(C)Cc1ccc3c(c1)OCO3)O2 | inactive |
| CN(Cc1ccc(/C=C/C(=O)Nc2ccc(-c3cccs3)cc2N)cc1)CC12CC3CC(CC(C3)C1)C2 | inactive |
| C[C@@H]1CCCCO[C@H](CN(C)CC2CCCCC2)[C@H](C)CN([C@H](C)CO)C(=O)c2cc(NC(=O)Nc3ccc(F)cc3)ccc2O1 | active |
| COc1ccc(CN(C)C[C@H]2OCCCC[C@@H](C)Oc3ccc(NC(=O)Nc4cccc5ccccc45)cc3C(=O)N([C@H](C)CO)C[C@H]2C)cc1 | inactive |
| C[C@@H]1CN([C@@H](C)CO)C(=O)Cc2cc(NC(=O)Nc3cccc4ccccc34)ccc2O[C@@H]1CN(C)C(=O)Nc1ccc(C(F)(F)F)cc1 | active |
| COc1ccc(CN(C)C[C@H]2OCCCC[C@@H](C)Oc3ccc(NS(=O)(=O)c4ccc(F)cc4)cc3C(=O)N([C@@H](C)CO)C[C@@H]2C)cc1 | inactive |
| C[C@@H]1CN([C@H](C)CO)C(=O)c2cccc(NC(=O)C3CCCCC3)c2O[C@H]1CN(C)Cc1ccc(Oc2ccccc2)cc1 | inactive |
| CC(C)NC(=O)[C@@H](N)c1ccccc1 | inactive |
| C[C@@H]1CN([C@@H](C)CO)C(=O)c2cccc(NS(C)(=O)=O)c2O[C@@H]1CN(C)S(=O)(=O)c1cn(C)cn1 | inactive |
| O=C(Cc1ccncc1)Nc1ccc2c(c1)[C@@H]1C[C@H](CC(=O)N3CCc4ccccc4C3)O[C@@H](CO)[C@@H]1O2 | inactive |
| O=C(Nc1cccc2cccnc12)[C@H]1[C@@H](c2ccc(Br)cc2)CC(=O)N1C(=O)OCc1ccccc1 | inactive |
| C[C@H](CO)N1C[C@H](C)[C@H](CN(C)Cc2ccccc2)Oc2c(NC(=O)Nc3ccc(C(F)(F)F)cc3)cccc2C1=O | inactive |
| C[C@@H]1CN([C@@H](C)CO)C(=O)c2cc(NC(=O)C3CCCCC3)ccc2O[C@@H](C)CCCCO[C@@H]1CN(C)C(=O)c1ccncc1 | inactive |
